Source: the supplement of paper PMC10849652
Targets with a hit are over-represented here; the source holds about 7,900 in all. About 0.6% of all pairs of compound and target were hits.

Assays:
Experiment in all cases: log2 fold change, soluble protein after heating vs DMSO (PISA); higher = thermal stabilisation; K562 cells, 10 uM, 30 min; active = over 0.2 and 3.5 SD of the protein, either way, in both replicates (recomputed)
[1] = compound: C[C@@H](Oc1cc(-c2cnn(C3CCNCC3)c2)cnc1N)c1c(Cl)ccc(F)c1Cl [crizotinib]
Outline: (§1)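 For each measurement, 10 μM compound was applied for 30 min to K562 cells at 2×10^6 cells/mL. Aliquots were heated for 3 min across 48°C-58°C, pooled, and extracted in PBS with 0.5% NP-40 at 4°C; the supernatant after 21,000xg for 90 min was soluble protein. This was quantified by TMTpro 16plex LC-MS/MS with channel sums equalised, and thermal stability was reported relative to control samples from duplicates, on a log2 fold-change scale.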

[2] = compound: Cc1cc(Nc2cc(N3CCN(C)CC3)nc(Sc3ccc(NC(=O)C4CC4)cc3)n2)n[nH]1 [tozasertib]
Outline: as §1

[3] = compound: Cc1ccc(-n2nc(C(C)(C)C)cc2NC(=O)Nc2ccc(OCCN3CCOCC3)c3ccccc23)cc1 [doramapimod]
Outline: as §1

[4] = compound: Cc1ccc(C(=O)N(CCCN)[C@@H](c2nc3cc(Cl)ccc3c(=O)n2Cc2ccccc2)C(C)C)cc1 [ispinesib]
Outline: as §1

[5] = compound: CS(=O)(=O)c1ccc(-c2cnc(N)c(C(=O)Nc3ccccc3)n2)cc1
Outline: as §1

[6] = compound: C[C@@H]1COCCN1C2=NC(=NC(=C2)C3(CC3)S(=O)(=O)C)C4=C5C=CNC5=CC=C4
Outline: as §1

[7] = compound: C[C@H](C1=CC=C(C=C1)C(=O)NC2=C3C=CNC3=NC=C2)N
Outline: as §1

[8] = compound: C[C@H](Nc1ncnc2nc[nH]c12)c1cc2cccc(Cl)c2c(=O)n1-c1ccccc1 [duvelisib]
Outline: as §1

[9] = compound: Cc1cc(Nc2cc(CN3CCOCC3)c3nc(C)c(Cc4ccc(Cl)cc4F)n3n2)n[nH]1 [gandotinib]
Outline: as §1

[10] = compound: Cc1cc(SCc2sc(-c3ccc(C(F)(F)F)cc3)nc2C)ccc1OCC(=O)O
Outline: as §1

Measured: log2 fold change

ANGEL1 (UniProt Q9UNK9)
UniProt Q9UNK9, sequence (Q9UNK9 whole entry, looked up): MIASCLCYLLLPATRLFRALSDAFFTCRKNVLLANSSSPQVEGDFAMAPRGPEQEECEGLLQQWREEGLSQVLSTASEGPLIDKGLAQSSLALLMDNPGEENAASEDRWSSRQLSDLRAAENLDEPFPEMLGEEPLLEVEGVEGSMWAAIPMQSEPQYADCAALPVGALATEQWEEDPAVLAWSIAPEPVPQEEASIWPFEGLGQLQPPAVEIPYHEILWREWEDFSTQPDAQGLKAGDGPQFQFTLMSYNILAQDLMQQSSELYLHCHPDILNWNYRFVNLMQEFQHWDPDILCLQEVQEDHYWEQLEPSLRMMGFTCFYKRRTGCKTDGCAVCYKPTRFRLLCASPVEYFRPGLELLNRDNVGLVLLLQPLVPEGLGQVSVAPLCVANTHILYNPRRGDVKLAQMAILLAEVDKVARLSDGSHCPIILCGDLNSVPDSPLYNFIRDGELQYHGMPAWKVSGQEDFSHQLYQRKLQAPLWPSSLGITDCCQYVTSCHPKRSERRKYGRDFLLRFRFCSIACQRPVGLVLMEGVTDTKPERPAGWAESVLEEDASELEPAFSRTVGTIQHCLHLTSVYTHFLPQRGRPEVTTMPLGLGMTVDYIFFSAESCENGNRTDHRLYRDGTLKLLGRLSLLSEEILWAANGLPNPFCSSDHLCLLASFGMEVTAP
inactive: [1] -0.058 | [2] -0.077 | [3] -0.028 | [4] 0.27

AIF1 (UniProt P55008)
UniProt P55008, sequence (P55008 whole entry, looked up): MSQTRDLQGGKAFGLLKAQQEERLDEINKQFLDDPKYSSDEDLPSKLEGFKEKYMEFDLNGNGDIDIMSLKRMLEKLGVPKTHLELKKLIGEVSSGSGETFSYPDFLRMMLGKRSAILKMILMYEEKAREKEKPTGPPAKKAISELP
inactive: [5] 0.008 | [6] 0.11 | [4] -0.317

AUH (UniProt Q13825)
UniProt Q13825, sequence (Q13825 whole entry, looked up): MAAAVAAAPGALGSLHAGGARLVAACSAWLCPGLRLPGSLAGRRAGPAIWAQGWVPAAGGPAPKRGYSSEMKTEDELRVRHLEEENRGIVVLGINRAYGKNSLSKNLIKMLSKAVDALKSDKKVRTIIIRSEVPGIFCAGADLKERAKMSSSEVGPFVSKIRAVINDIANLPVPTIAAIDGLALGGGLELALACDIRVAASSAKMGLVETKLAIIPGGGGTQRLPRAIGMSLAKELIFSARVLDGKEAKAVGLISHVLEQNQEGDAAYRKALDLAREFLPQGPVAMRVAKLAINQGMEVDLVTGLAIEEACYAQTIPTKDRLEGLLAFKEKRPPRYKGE
inactive: [1] -0.301 | [7] -0.105 | [8] -0.036 | [9] -0.127 | [2] -0.098 | [10] 0.135 | [3] 0.071 | [4] -0.069

ACTR3B (UniProt Q9P1U1)
inactive: [1] -0.005 | [9] 0.024 | [2] -0.02 | [3] 0.158 | [4] -0.069

ADD2 isoform 9 (UniProt P35612)
inactive: [5] -0.067 | [4] 0.04

BDH2 (UniProt Q9BUT1)
inactive: [5] 0.035 | [1] 0.243 | [7] -0.215 | [8] -0.01 | [9] 0.011 | [10] 0.067 | [3] -0.053 | [4] 0.053

BAP18 isoform 3 (UniProt Q8IXM2)
inactive: [9] 0.147 | [2] 0.012

ADD1 isoform 4 (UniProt P35611)
UniProt P35611, sequence (P35611 whole entry, looked up): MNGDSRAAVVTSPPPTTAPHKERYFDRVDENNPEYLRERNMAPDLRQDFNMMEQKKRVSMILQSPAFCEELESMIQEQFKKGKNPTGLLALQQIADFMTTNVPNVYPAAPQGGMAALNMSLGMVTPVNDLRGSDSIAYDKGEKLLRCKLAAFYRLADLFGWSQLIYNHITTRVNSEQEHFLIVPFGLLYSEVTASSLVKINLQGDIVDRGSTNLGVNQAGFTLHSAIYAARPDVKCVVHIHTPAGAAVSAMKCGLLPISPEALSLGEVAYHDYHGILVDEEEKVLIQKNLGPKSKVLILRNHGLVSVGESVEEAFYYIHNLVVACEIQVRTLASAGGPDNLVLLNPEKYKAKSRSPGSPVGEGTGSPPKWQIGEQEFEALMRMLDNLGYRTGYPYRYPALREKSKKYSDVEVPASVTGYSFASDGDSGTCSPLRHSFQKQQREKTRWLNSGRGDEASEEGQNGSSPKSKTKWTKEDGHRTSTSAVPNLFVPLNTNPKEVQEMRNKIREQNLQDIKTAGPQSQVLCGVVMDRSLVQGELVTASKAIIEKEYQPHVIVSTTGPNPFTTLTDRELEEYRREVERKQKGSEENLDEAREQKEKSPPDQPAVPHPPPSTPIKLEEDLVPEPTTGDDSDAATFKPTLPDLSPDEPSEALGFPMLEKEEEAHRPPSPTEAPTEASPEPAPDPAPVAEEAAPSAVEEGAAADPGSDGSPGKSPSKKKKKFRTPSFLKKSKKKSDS
inactive: [1] 0.152 | [6] -0.213 | [7] 0.186 | [9] -0.153 | [3] -0.075

AARSD1 (UniProt Q9BTE6)
UniProt Q9BTE6, sequence (Q9BTE6 whole entry, looked up): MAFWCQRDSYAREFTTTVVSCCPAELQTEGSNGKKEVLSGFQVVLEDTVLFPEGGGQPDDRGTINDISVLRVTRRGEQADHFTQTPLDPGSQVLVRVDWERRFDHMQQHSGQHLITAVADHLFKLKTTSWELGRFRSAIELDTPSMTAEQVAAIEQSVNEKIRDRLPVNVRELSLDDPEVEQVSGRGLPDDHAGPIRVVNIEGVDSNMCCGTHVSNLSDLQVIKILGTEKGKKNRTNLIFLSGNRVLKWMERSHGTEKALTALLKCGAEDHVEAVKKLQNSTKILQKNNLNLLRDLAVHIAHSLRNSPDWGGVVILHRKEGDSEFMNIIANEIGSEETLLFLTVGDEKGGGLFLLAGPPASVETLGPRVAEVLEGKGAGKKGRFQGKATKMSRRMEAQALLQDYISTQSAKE
inactive: [1] -0.036 | [7] 0.033 | [8] -0.258 | [10] 0.026 | [3] -0.096

ATXN7L3 isoform 2 (UniProt Q14CW9)
inactive: [5] 0.001 | [1] -0.043 | [3] 0.169 | [4] -0.007

AP2S1 (UniProt M0QZ21)
inactive: [2] -0.253

AKNA (UniProt Q7Z591)
inactive: [5] -0.015 | [7] -0.02

BAIAP2 isoform 4 (UniProt Q9UQB8)
inactive: [5] -0.112 | [7] 0.29 | [2] 0.042

BRD4 (UniProt O60885)
inactive: [5] 0.081 | [6] 0.288 | [7] -0.009 | [8] 0.207 | [9] -0.034 | [2] 0.033 | [10] -0.044 | [4] -0.022

BSCL2 isoform 4 (UniProt Q96G97)
UniProt Q96G97, sequence (Q96G97 whole entry, looked up): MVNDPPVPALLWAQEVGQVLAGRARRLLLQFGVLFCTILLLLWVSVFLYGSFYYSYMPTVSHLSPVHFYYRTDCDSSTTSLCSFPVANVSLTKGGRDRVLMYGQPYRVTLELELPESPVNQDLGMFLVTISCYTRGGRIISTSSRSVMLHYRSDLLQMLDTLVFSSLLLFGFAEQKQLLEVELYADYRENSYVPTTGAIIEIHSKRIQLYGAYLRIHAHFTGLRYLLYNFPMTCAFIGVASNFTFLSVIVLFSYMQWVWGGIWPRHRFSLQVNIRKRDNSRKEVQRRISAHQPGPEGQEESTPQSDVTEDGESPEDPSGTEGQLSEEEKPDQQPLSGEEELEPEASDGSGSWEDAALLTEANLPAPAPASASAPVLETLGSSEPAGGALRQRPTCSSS
inactive: [6] 0.05 | [7] -0.007 | [8] 0.129 | [9] -0.086 | [2] 0.008 | [10] 0.111

ALDH2 isoform 2 (UniProt P05091)
inactive: [5] 0.209 | [6] 0.244 | [9] -0.027 | [2] -0.224 | [4] -0.214

ACSL6 isoform 1 (UniProt Q9UKU0)
inactive: [5] -0.055 | [6] 0.164 | [8] -0.068 | [9] -0.145 | [2] -0.052 | [10] 0.157 | [4] -0.198

ABHD11 (UniProt Q8NFV4)
UniProt Q8NFV4, sequence (Q8NFV4 whole entry, looked up): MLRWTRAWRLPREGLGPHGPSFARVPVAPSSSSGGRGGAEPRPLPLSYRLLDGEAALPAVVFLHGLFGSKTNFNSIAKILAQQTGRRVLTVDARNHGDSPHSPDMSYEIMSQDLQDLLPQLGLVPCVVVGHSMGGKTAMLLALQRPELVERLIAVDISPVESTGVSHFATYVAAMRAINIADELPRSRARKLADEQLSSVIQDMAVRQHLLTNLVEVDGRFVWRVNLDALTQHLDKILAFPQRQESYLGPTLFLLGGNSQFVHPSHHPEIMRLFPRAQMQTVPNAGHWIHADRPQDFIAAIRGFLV
inactive: [1] 0.149 | [7] 0.057 | [8] 0.144 | [2] -0.039 | [10] -0.003 | [3] 0.028 | [4] 0.029
active: [6] 0.309 | [9] 0.389

ACVR1 (UniProt Q04771)
inactive: [5] 0.38 | [6] 0.04 | [8] 0.074 | [9] 0.109 | [2] 0.014 | [10] -0.061
active: [7] 0.642

ARRDC1 (UniProt Q8N5I2)
inactive: [5] 0.015 | [6] -0.097 | [7] 0.205 | [8] -0.263 | [9] 0.1 | [2] -0.075 | [10] -0.071 | [4] -0.082

ARHGAP25 isoform 4 (UniProt P42331)
inactive: [6] -0.066 | [7] 0.309 | [8] -0.067 | [9] -0.056 | [2] 0.111 | [10] 0.299

ALG14 (UniProt Q96F25)
UniProt Q96F25, sequence (Q96F25 whole entry, looked up): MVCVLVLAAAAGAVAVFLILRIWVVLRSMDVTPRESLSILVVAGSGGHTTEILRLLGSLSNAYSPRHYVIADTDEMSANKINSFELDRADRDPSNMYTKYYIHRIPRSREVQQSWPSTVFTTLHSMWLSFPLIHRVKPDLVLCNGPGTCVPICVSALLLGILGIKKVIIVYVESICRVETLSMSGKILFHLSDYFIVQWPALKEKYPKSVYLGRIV
active: [9] -0.798
inactive: [1] -0.034 | [6] -0.117 | [7] -0.042 | [8] 0.01 | [2] -0.134 | [10] -0.002 | [3] -0.038 | [4] -0.018

ATXN3 isoform 1 (UniProt P54252)
inactive: [1] -0.028 | [7] 0.076 | [9] -0.028 | [2] -0.163 | [3] 0.087 | [4] -0.043

ASS1 (UniProt P00966)
inactive: [5] 0.033 | [6] 0.017 | [7] -0.079 | [8] 0.039 | [9] -0.014 | [2] -0.085 | [10] -0.062 | [4] -0.205

AUNIP isoform 2 (UniProt Q9H7T9)
UniProt Q9H7T9, sequence (Q9H7T9 whole entry, looked up): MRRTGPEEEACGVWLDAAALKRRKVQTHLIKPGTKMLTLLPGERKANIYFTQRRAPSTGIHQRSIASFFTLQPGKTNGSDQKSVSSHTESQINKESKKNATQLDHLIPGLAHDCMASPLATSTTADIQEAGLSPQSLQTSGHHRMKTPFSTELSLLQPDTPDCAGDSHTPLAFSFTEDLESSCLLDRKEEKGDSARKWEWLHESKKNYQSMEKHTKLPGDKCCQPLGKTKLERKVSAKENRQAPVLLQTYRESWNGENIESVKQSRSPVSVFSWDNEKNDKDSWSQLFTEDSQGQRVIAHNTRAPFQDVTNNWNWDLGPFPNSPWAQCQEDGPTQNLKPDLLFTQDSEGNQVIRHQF
inactive: [5] 0.117 | [7] -0.007 | [8] 0.157 | [2] -0.203 | [10] 0.056

AURKA (UniProt O14965)
inactive: [5] 0.198 | [6] -0.251 | [7] 0.066 | [8] -0.058 | [10] -0.013 | [3] 0.051 | [4] -0.107
active: [9] 1.01

BTBD6 (UniProt Q96KE9)
UniProt Q96KE9, sequence (Q96KE9 whole entry, looked up): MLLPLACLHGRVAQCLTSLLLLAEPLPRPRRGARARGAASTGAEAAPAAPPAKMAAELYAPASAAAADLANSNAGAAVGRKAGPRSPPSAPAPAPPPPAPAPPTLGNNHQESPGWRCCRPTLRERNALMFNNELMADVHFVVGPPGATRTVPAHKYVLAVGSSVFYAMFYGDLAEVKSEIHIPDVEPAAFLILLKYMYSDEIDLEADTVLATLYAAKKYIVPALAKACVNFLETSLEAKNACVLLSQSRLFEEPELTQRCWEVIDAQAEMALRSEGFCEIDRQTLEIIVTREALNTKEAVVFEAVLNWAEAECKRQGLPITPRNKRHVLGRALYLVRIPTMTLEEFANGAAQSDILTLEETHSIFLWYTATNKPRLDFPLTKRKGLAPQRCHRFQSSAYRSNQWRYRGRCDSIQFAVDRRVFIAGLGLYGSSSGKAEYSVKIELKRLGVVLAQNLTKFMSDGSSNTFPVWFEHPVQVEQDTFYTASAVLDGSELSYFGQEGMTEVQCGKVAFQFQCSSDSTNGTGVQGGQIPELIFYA
inactive: [5] 0.117 | [6] 0.033 | [7] -0.308 | [8] 0.125 | [9] 0.64 | [2] -0.105 | [10] -0.061 | [4] 0.209

BRMS1 (UniProt Q9HCU9)
inactive: [6] -0.034 | [8] 0.049 | [9] -0.174 | [2] -0.094 | [10] -0.046

ALDH9A1 (UniProt P49189)
active: [9] 0.356
inactive: [5] 0.084 | [6] 0.061 | [7] -0.116 | [8] 0.002 | [2] -0.052 | [10] 0.045 | [4] -0.243

ATF1 (UniProt P18846)
inactive: [5] -0.004 | [6] 0.017 | [7] 0.073 | [9] 0.067 | [2] 0.113

AZI2 (UniProt Q9H6S1)
UniProt Q9H6S1, sequence (Q9H6S1 whole entry, looked up): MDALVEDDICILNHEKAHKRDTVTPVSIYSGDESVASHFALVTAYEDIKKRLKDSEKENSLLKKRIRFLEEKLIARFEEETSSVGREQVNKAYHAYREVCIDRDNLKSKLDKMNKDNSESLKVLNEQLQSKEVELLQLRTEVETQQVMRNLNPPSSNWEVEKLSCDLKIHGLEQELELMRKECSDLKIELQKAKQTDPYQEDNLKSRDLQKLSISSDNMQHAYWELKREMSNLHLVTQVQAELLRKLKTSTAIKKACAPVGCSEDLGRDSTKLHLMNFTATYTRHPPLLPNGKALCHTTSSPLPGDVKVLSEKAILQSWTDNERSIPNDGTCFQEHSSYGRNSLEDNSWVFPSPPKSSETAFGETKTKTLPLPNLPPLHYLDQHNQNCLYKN
inactive: [5] 0.074 | [2] 0.329 | [4] -0.019

BRAF, A0A2R8Y8E0
inactive: [1] 0.262 | [2] 0.248 | [4] -0.223
active: [3] -0.757

ARHGAP4 isoform 2 (UniProt P98171)
inactive: [5] 0.023 | [7] 0.212 | [8] -0.202 | [2] 0.105 | [10] 0.131 | [4] -0.111

ADAMTS5 (UniProt Q9UNA0)
inactive: [5] 0.077 | [1] 0.084 | [7] -0.08 | [8] 0.111 | [9] 0.178 | [2] -0.093 | [10] -0.136 | [3] 0.052 | [4] -0.035

ACTBL2 (UniProt Q562R1)
UniProt Q562R1, sequence (Q562R1 whole entry, looked up): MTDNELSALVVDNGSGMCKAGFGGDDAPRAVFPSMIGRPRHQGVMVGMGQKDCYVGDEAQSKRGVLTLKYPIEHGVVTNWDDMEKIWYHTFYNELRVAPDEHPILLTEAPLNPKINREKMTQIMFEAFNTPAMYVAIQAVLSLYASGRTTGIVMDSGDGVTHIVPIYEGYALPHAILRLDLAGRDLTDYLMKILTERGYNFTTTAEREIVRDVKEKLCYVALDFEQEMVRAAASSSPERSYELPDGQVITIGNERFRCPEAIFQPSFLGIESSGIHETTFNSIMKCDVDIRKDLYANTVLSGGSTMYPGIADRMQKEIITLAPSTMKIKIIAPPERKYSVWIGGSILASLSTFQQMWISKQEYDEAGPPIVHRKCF
inactive: [5] -0.022 | [6] -0.005 | [8] -0.091 | [9] -0.828 | [10] -0.299 | [4] -0.307
